Source: PubChem (National Center for Advancing Translational Sciences (NCATS))
In the library only some 6.5% were active in any assay of this set; here they are far more common.
FMDV inh: blocks foot and mouth disease virus | FMDV antiviral cell-based qHTS | Potency, µM (top dose mostly 57.9 µM), usual class: inhibitors | 410,000 tested, 1.2% active; calls by dose curve; tested in HEK293T cells; note: read-out not given here; nearly all actives have a fitted effect of over 45% in size
LASV entry inh: inhibitors of Lassa virus binding or cell entry; Potency, µM (titrated, usually from 37.9 µM), actives largely listed as inhibitors; AID 540256; 300,000 tested, 1.2% active; Lassa virus pseudotype entry inhibition, cell reporter; calls by dose curve; tested in HEK293 cells; note: nearly all actives have a fitted effect of over 50% in size
VACV mCherry inh: vaccinia inhibition (mCherry reporter); AID 720579; 310,000 tested, 0.63% active; Potency, µM (doses to about 36.5 µM), actives largely listed as inhibitors; Vaccinia virus mCherry reporter infection, fluorescence; calls by dose curve; tested in A549 cells; note: nearly all actives have a fitted effect of over 35% in size
Vaccinia Venus: inhibitors of vaccinia virus (Venus reporter). 330,000 tested, 0.46% active. Vaccinia virus Venus reporter expression, fluorescence. Potency, µM (highest dose often 36.5 µM), hits mostly inhibitors; calls by dose curve; tested in A549 cells; note: nearly all actives have a fitted effect of over 30% in size
HCMV inh: blocks human cytomegalovirus replication | HFF cells, HCMV-luciferase reporter, 72 h; stronger effect = lower value | activity change, negative = inhibition, % at 57.5 µM | 410,000 tested, 4.5% active | AID 1259415; in the data active = activity change below about -60%; inconclusive = no clear call, values can overlap the other calls; inactive = above about -39%
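Inhibition of viral replication was scored as loss of reporter luminescence in HFFs infected with HCMV-luciferase (MOI 1 PFU/cell) for 72 h; compounds tested at 2 doses, normalized to buffer and Salinomycin controls.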
Marburg entry inh: blocks Marburg virus binding to or entry into cells. Marburg virus pseudotyped entry inhibition, cell reporter. 300,000 tested, 1.8% active. Potency, µM (doses to about 37.8 µM), usual class: inhibitors. AID 540276; calls by dose curve; tested in HEK293 cells
Numbers stand for hits; [ ] = another dose, or the depositor's remark.

What do the screens show for `COc1cc(/C=C/C(=O)OCC(=O)N2c3ccccc3NC(=O)C2(C)C)cc(OC)c1OC`?
FMDV inh: 28µM; HCMV inh: inactive

How did CCC(OC(=O)c1ccc(S(C)(=O)=O)c([N+](=O)[O-])c1)C(=O)NC1C2CC3CC(C2)CC1C3 (centres undefined) do in these assays?
FMDV inh: 39.8µM; HCMV inh: -94.6

What do the screens show for `O=C(C1CCC1)N1CCc2cc(S(=O)(=O)NCCN3CCN(c4ccccc4F)CC3)ccc21`?
FMDV inh: inactive; LASV entry inh: 15.8µM; VACV mCherry inh: inconclusive; Vaccinia Venus: inconclusive; HCMV inh: inactive; Marburg entry inh: 12.6µM

How did COc1ccc(OCCNC(=O)c2cccc(Oc3ccc(C(F)(F)F)cc3[N+](=O)[O-])c2)cc1 do in these assays?
FMDV inh: inconclusive; LASV entry inh: inactive; VACV mCherry inh: inactive; Vaccinia Venus: inactive; HCMV inh: -66; Marburg entry inh: inconclusive

What do the screens show for `CCN(CC)CCCNC(=S)N1CCN(c2nc(-c3ccccc3)cs2)CC1`?
FMDV inh: inactive; LASV entry inh: inactive; VACV mCherry inh: inactive; Vaccinia Venus: inconclusive; HCMV inh: inactive; Marburg entry inh: inconclusive

How did COc1ccc2c(c1)C(=NNc1ccc(C(=O)O)cc1)c1cc(OC)ccc1-2 do in these assays?
FMDV inh: inactive; VACV mCherry inh: inconclusive; Vaccinia Venus: inconclusive; HCMV inh: inactive

How did O=C(Nc1ccc(NC(=S)NC(=O)C(c2ccccc2)c2ccccc2)cc1)c1ccccc1 do in these assays?
FMDV inh: inconclusive; LASV entry inh: inconclusive; VACV mCherry inh: inconclusive; Vaccinia Venus: inconclusive; HCMV inh: -66; Marburg entry inh: inconclusive

Results for CCOC(=O)c1c(C)[nH]c(C2=NNC(=NC3CC3)SC2)c1C ?
FMDV inh: 22.4µM

What do the screens show for `O=C(Nc1ccccc1)C1CCN(S(=O)(=O)c2ccc3[nH]c4c(c3c2)CCCCC4)CC1`?
FMDV inh: inactive; LASV entry inh: inconclusive; VACV mCherry inh: inactive; Vaccinia Venus: inactive; HCMV inh: inactive

Results for CC(=O)Nc1ccc(S(=O)(=O)N2CCC(c3nnc(-c4ccc(C)cc4)o3)CC2)cc1 ?
FMDV inh: inconclusive; LASV entry inh: inactive; VACV mCherry inh: inactive; Vaccinia Venus: inactive; HCMV inh: -96; Marburg entry inh: inactive

How did Cc1nc2ccc(NS(=O)(=O)c3ccc(Br)cc3)cc2s1 do in these assays?
FMDV inh: inactive; HCMV inh: -60.0

Results for CC(C)NC[C@H](O)COc1cccc2[nH]ccc12 ?
FMDV inh: inactive; LASV entry inh: inactive; VACV mCherry inh: inactive; Vaccinia Venus: inactive; HCMV inh: -81; Marburg entry inh: inconclusive

What do the screens show for `CCc1ccc(-n2c(SCc3ccccc3C)nc3[nH]ncc3c2=O)cc1`?
FMDV inh: inactive; LASV entry inh: inactive; VACV mCherry inh: inactive; Vaccinia Venus: inactive; HCMV inh: inconclusive

What do the screens show for `CCOC(=O)c1c(-c2ccc(OC)cc2)csc1NC(=O)COc1ccc2c(C)cc(=O)oc2c1`?
FMDV inh: inactive; LASV entry inh: inactive; VACV mCherry inh: inactive; Vaccinia Venus: inactive; HCMV inh: inactive; Marburg entry inh: inactive

What do the screens show for `CN(Cc1ccc(Cl)cc1)C(=O)CCl`?
FMDV inh: 25.1µM; HCMV inh: -64.3

How did O=C(Nc1ccccc1)C1=C[C@H](C2CCCCC2)C[C@H](OCCCCO)O1 do in these assays?
FMDV inh: inactive; VACV mCherry inh: inactive; Vaccinia Venus: inactive; HCMV inh: -76

Results for COc1cc2c(NC3CCN(C(C)C)CC3)nc(N3CCCN(C)CC3)nc2cc1OCCCN(C)C ?
VACV mCherry inh: inconclusive; Vaccinia Venus: 0.251µM

What do the screens show for `Cc1cc(C(=O)c2ccc(Cl)cc2)c(NC(=O)CCl)s1`?
FMDV inh: 25µM; LASV entry inh: inactive; VACV mCherry inh: inconclusive; Vaccinia Venus: inactive; HCMV inh: inactive; Marburg entry inh: inconclusive

How did Cc1ccc(CN2CCOc3ccc(CN4CCC(O)(c5cccnc5)CC4)cc3C2)cc1C do in these assays?
FMDV inh: inconclusive; VACV mCherry inh: inactive; Vaccinia Venus: inconclusive

Results for C[C@@H](NC(=O)[C@@H]1[C@@H](CO)[C@@H]2Cn3c(cccc3=O)[C@@H]2N1C(=O)C1CC1)c1ccccc1 ?
HCMV inh: inactive

What do the screens show for `COc1ccc(NC(=O)C2CCCN2C(=O)Nc2ccccc2)cc1OC` (centres undefined)?
FMDV inh: inactive; LASV entry inh: inactive; HCMV inh: inactive; Marburg entry inh: inactive

What do the screens show for `Cn1c(-c2ccccc2)cc2c3no[n+]([O-])c3ccc21`?
FMDV inh: inactive; LASV entry inh: 4.5µM; VACV mCherry inh: inactive[1.46 µM]; Vaccinia Venus: inconclusive; HCMV inh: -102; Marburg entry inh: 3.5µM

Results for COc1ccc(NC(=O)c2c[nH]c(=O)n(-c3ccc(C)c(C)c3)c2=O)c(OC)c1 ?
FMDV inh: inactive; VACV mCherry inh: inactive; Vaccinia Venus: inconclusive; HCMV inh: inactive

Results for CC(C)NCC(O)COc1ccc(CC(N)=O)cc1 (centres undefined) ?
FMDV inh: inactive; LASV entry inh: inactive; VACV mCherry inh: inactive; Vaccinia Venus: inactive; HCMV inh: inactive; Marburg entry inh: inactive

How did Cc1cc(C(=O)COC(=O)CNC(=O)c2ccccc2)c(C)n1CC1CCCO1 (centres undefined) do in these assays?
FMDV inh: 15.8µM; LASV entry inh: inactive; VACV mCherry inh: inactive; Vaccinia Venus: inactive; HCMV inh: inactive; Marburg entry inh: inactive

Results for CC(C)Oc1ccc(CNC(=O)c2ccc3nc(Cc4ccccc4)oc3c2)cc1 ?
FMDV inh: inactive; LASV entry inh: inconclusive; VACV mCherry inh: inactive; Vaccinia Venus: inactive; HCMV inh: inactive

How did O=C(Nc1ccccc1)c1ccc(-n2nncc2-c2ccccc2)cc1 do in these assays?
VACV mCherry inh: inactive; Vaccinia Venus: inactive

Results for CN(C)CCCNc1ncnc2sc(-c3ccccc3)cc12 ?
FMDV inh: inactive; HCMV inh: inactive

Results for c1ccc2c(NC3CC3)nc(-c3ccoc3)nc2c1 ?
FMDV inh: inactive

What do the screens show for `Cc1cccc(C)c1OC[C@H](O)CNS(=O)(=O)c1ccccc1C(=O)N1CCOCC1`?
Marburg entry inh: inactive

Results for Cc1cnc(C)c(-c2cc(F)cc3c2OC(CNC(=O)C2CCOC2)C3)n1 (centres undefined) ?
FMDV inh: inactive; VACV mCherry inh: inactive; Vaccinia Venus: inactive
